Pf Dd2 inh: blocks in vitro growth of P. falciparum Dd2; P. falciparum Dd2 growth, SYBR Green, 72 h; Potency, µM (top dose mostly 28.9 µM), without a hit: at the top dose activity, negative = inhibition, usual class: inhibitors; actives 4.3% (n = 120,000); AID 1347417; active = well fitted inhibition curve with a large enough effect;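 note: plate controls were DMSO vehicle for no effect and reference drug for full effect; nearly all actives have a fitted effect of over 65% in size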
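Readout: SYBR Green fluorescence, 485 nm excitation, 535 nm emission, after ~16 h lysis at 37C. Before that, Dd2-infected red cells (2.5% hematocrit) grew 72 h with compound, 29 uM top final concentration.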
Starred values were filed as active, the others as inactive; i = inactive; ! = not confirmed by another sample; [ ] = remark or other dose. Many of the other results were omitted from the sample, so hits are more common in it than they were. Potency is the fitted concentration of half-maximal effect.

SMILES	Pf Dd2 inh
O=C(NCCc1ccccc1)c1ccc2nc(CCc3ccccc3)oc2c1	50%
CCc1nc2c(c(-c3ccc(O)cc3)n1)CCN(C(=O)Nc1ccc(Cl)cc1)CC2	i
CCn1c(C2CCN(C(=O)[C@@H](N)Cc3cnc[nH]3)CC2)nn(C)c1=O	10%
CC(C)=CCn1c(-c2cc(C)oc2C)cn2cc(C(=O)N(C)CC(C)C)nc2c1=O	11µM*
COC[C@@H]1CCCN1Cc1cc2ccc(C)cc2nc1-c1ccc(OC)cc1	14µM*
O=C(Nc1ccccc1)c1cccc2c(=O)c3c([nH]c12)CCCC3	4.5µM*
CC(C)c1nc(N2CCCCCC2)ncc1C(=O)O	13%
O=C(COc1ccc(F)cc1)NC1CCN(c2cc(C(F)(F)F)ncn2)CC1	5.6µM*
CCc1ccc(NC(=O)CCc2c(C)nc3nc(-c4cc(OC)cc(OC)c4)nn3c2C)cc1	i
COc1cc(CNC2CCCCC2)ccc1OCC(O)CN1CCSCC1 (stereo not drawn)	-14%
CC(C)C[C@@H]1N[C@H](C(=O)N2CCOCC2)Cc2cn(Cc3nccn3C)c3cccc1c23	11µM*
Cc1cccc(-n2ncc(C(=O)NCc3ccco3)c2C2CCN(C(=O)OC(C)(C)C)CC2)c1	11µM*
CCNC(=O)c1cccnc1OC1CCN(Cc2ccccn2)C1 (stereo not drawn)	i
COC[C@@H]1CN(C(=O)c2ccc3ncccc3c2)C[C@H]1c1ccncc1	-2%
Cn1cnc(S(=O)(=O)N2CCC(N3C(=O)C4(CCCC4)C3c3ccccc3)CC2)c1 (stereo not drawn)	-11%
COc1ccc(C)cc1Nc1c2c(nc3ccccc13)CCC2	13µM*
COc1ccc(S(=O)(=O)c2c(O)c3ccc(C(=O)NCc4ccc(Cl)cc4)cc3[nH]c2=O)cc1	-3%
CCn1cc(C(=O)NCCc2ccccc2)c(=O)c2cc(S(=O)(=O)N3CCOCC3)ccc21	-7%
CC(NC(=O)c1ccc2nccn2c1)c1ccc(F)cc1 (stereo not drawn)	3%[44.1 µM]
CCC(C)NC(=O)C(NC(=O)c1ccc(F)cc1)C1CCN(C(=O)c2cccc(F)c2)CC1 (stereo not drawn)	i
CN(Cc1cccn1C)C(=O)Cc1ccc(F)cc1	11%[44.1 µM]
COc1ccc(CN2CCn3c(nnc3-c3ccncc3)C2)cc1	-1%
CCN(C1CCOCC1)C1CN(C(=O)C2CCCO2)C1 (stereo not drawn)	1%
COCCNC(=O)[C@@H]1C[C@H](Oc2cccnc2)CN1C(=O)c1cc2ccc(OC)cc2[nH]1	i
CC(C(=O)N1CCC(c2cc(Cc3ccccc3)[nH]n2)CC1)N1CCCC1=O (stereo not drawn)	-8%
SMILES	Pf Dd2 inh
COCCCNC(=O)c1nc2nc(-c3ccccc3)c(Cl)cc2n1C	-27%[44.1 µM]
CN(C)C[C@H]1O[C@H](Cc2cc(CN3CCOCC3)on2)CC[C@@H]1O	1%[44.1 µM]
CC1(C)[C@H]2CC[C@@H](CNC(=O)c3ccccc3)[C@@H]1C2	-12%[44.1 µM]
CC(=O)N[C@@H]1Cc2ccccc2[C@H]1NC(=O)CN1C(=O)CNC1=O	7%
CCOc1ccccc1C(=O)N[C@@H]1CN(Cc2cccnc2)C[C@H]1CN(C)C	-37%
Cc1cccc(C(=O)N2CCCC(c3cc(N4CCOCC4)ncn3)C2)c1 (stereo not drawn)	-2%
C[S+](=O)([O-])N1Cc2ccccc2CC2(CCCCN2Cc2ccccn2)C1 (stereo not drawn)	-11%
O=C(NCc1ccco1)Nc1cccc(-c2ccc(N3CCCC3)nn2)c1	11µM*
c1cnc2nc(-c3c[nH]c4ccccc34)[nH]c2c1	-11%[44.1 µM]
CC(C)C[C@@H]1N[C@H](C(=O)NC2CC2)Cc2cn(Cc3nccn3C)c3cccc1c23	11µM*
COCC1CN(C)CC12CCN(C(=O)Cc1cccc(Cl)c1)CC2 (stereo not drawn)	i
COc1ccc(C2C=C(c3ccccc3)Nc3nc(NC(=O)c4cccc([N+](=O)[O-])c4)nn32)cc1 (stereo not drawn)	8.9µM*
COc1cccc(CN2C(=O)OC3(CCN(C(=O)C4CCC4)CC3)C2(C)c2cccnc2)c1 (stereo not drawn)	i
CS(=O)(=O)N1CCCNCCNC(=O)CC1c1ccccc1 (stereo not drawn)	i
O=S1(=O)N(Cc2ccccc2)CCCN1Cc1cccc(Cl)c1	9%
O=C(NC[C@H]1OC[C@@H](NC2CCCC2)[C@@H]1O)C1CCCC1	i
CCCCNC(=O)Cn1nc2n(c1=O)CCN(Cc1cccc(Cl)c1)C2=O	-21%
CCn1nc(-c2ccccc2CN2CCOCC2)nc1N(C)C	-7%
COCCN1CCC(N2CCN(C(=O)c3cc(C)ccc3C)CC2)C1=O (stereo not drawn)	-9%
COCCNC(=O)C1COC2(CCN(C(=O)c3cccc(OC)c3)CC2)N1C(=O)c1ccc(F)cc1 (stereo not drawn)	-26%
CN1Cc2ncnc(NCc3cccnc3)c2CN(c2ccccc2)C1=O	28%
CCCCCOc1ccc(C2c3c(oc4ccccc4c3=O)C(=O)N2c2nc(C)c(C)s2)cc1OCC (stereo not drawn)	83%
C#CC(C)(CC)NC(=O)c1cnn2c(C(F)F)cc(-c3ccccc3OC)nc12 (stereo not drawn)	-15%
COCC1CN(C2CCC2)CC12CCN(C(=O)c1cn(C)cn1)CC2 (stereo not drawn)	14%
CCc1cccc(C)c1NC(=O)C1CCN(S(=O)(=O)c2cccc3nonc23)CC1	14%
SMILES	Pf Dd2 inh
Cn1nnnc1C1CCCN(C(=O)NCc2ccccc2)C1 (stereo not drawn)	-8%
COCCN1C(=O)c2ccccc2C(C(=O)NCCCc2ccccc2)C12CCCC2 (stereo not drawn)	11µM*
Cn1cc(S(=O)(=O)c2ccc(Cl)cc2)c(=O)c2cc(F)c(N3CCCCCC3)cc21	14µM*
O=C(C1CC1)N1CCC(O)(c2csc(CN3CCc4ccccc4C3)n2)CC1	-27%[44.1 µM]
Nc1cc(N2CC[C@@H](N3CCN(CCc4ccccc4)CC3)[C@H](O)C2)nc(N)n1	i
O=C1CS(=O)(=O)C2(C(=O)N(Cc3ccccc3Cl)c3ccccc32)N1c1ccc(F)cc1 (stereo not drawn)	5.6µM*
CC(=O)N1CCC([C@@H]2CN(Cc3ccc(C#N)cc3)C[C@H]2CO)CC1	-8%
COCCNc1ncnc2c1CCN(C(=O)CCc1n[nH]c(C)n1)CC2	1%
Cc1ccccc1S(=O)(=O)N1CCn2c(nn(CC3CC3)c2=O)C1	-9%
O=C(NCC1(COc2cccnc2)C[C@@H](O)[C@@H](O)C1)c1cccnc1 (stereo partly drawn)	21%[44.1 µM]
CCOc1ccc(NC(=O)Cn2cc(C(=O)c3ccccc3)c(=O)c3cc4c(cc32)OCO4)cc1	-1%
Cn1nc(C(=O)N2CCCC(CNC(=O)c3ccc(-c4ccccc4)cc3)C2)ccc1=O (stereo not drawn)	-14%

Source: PubChem BioAssay
